Laboratory results from PubChem BioAssay (EPA / NIEHS).
Active and inactive are the calls of the source. The calls were made as follows: active = hit-call score of the fitted dose curve at least 0.9, where 1 is the maximum; inactive = score below 0.9.

What was measured:
[1] = molecular target: Paired box protein Pax-6 (Homo sapiens) (UniProt P26367); assay: ATG_Pax6_CIS: Attagene CIS-FACTORIAL HepG2 Assay for human Paired Box 6 (PAX6) (AID 2282956); conditions: HepG2 CIS-FACTORIAL PAX6 reporter transcription, RNA readout; actives raise or lower the signal
How it was run: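 Multiplexed cis-reporter HepG2 system; 24 h treatment; reporter mRNA read by RT-PCR/CE fluorescence; bidirectional fit vs DMSO.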

[2] = ATG_PXRE_CIS: Attagene CIS-FACTORIAL HepG2 Assay for human Pregnane X Receptor Element (PXRE) (AID 2282957); conditions: HepG2 Attagene CIS-FACTORIAL PXRE reporter, mRNA; actives raise or lower the signal
How it was run: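 Multiplexed cis-reporter assay in transiently transfected human HepG2 cells; 24 h chemical exposure. Reporter transcripts quantified by RT-PCR with fluorescent labeling and capillary electrophoresis.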

[3] = ATG_PPRE_CIS: Attagene CIS-FACTORIAL HepG2 Assay for human Peroxisome Proliferator-activated Response Element (PPRE) (AID 2282958); conditions: HepG2 PPRE cis-element reporter, Attagene transcription factor profiling; actives raise or lower the signal
How it was run: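 In this cell-based multiplex, a PPRE cis element drives a reporter sequence in transiently transfected HepG2 cells. Following 24 h treatment, labeled cDNA amplicons are sized and quantified by capillary electrophoresis, with DMSO defining baseline.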

[4] = ATG_RORE_CIS: Attagene CIS-FACTORIAL HepG2 Assay for human RAR-related Orphan Receptor Element (RORE) (AID 2282959); conditions: HepG2 Attagene cis-factorial RORE reporter, mRNA; actives raise or lower the signal
How it was run: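 Endogenous factor activity at a cis response element is read as reporter transcript levels in HepG2 cells, 24 h post-dose. Transcripts are quantified by RT-PCR with capillary electrophoresis, and data fitted in both directions against DMSO.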

[5] = ATG_Sox_CIS: Attagene CIS-FACTORIAL HepG2 Assay for human SRY-box transcription factor (SOX) (AID 2282960); conditions: HepG2 Attagene cis-factorial SOX reporter, mRNA; actives raise or lower the signal
How it was run: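 Measures mRNA induction of a SOX1-associated reporter in HepG2 after 24 h dosing. Fluorescently labelled RT-PCR fragments are separated by capillary electrophoresis, and gain or loss relative to DMSO control is fitted.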

[6] = molecular target: Transcription factor Sp1 (Homo sapiens) (UniProt P08047); assay: ATG_Sp1_CIS: Attagene CIS-FACTORIAL HepG2 Assay for human Specificity Protein 1 (Sp1) (AID 2282961); conditions: HepG2 Sp1 cis-reporter transcription, actives raise or lower the signal
How it was run: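 Cells: HepG2, transiently transfected with cis-regulated multiplexed reporters. Exposure: 24 h. Detection: reporter transcripts amplified, fluorescently labeled, restriction-digested and sized by capillary electrophoresis. Analysis: bidirectional fit relative to DMSO.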

[7] = ATG_SREBP_CIS: Attagene CIS-FACTORIAL HepG2 Assay for human Sterol Regulatory Element Binding (SREBP) (AID 2282962); conditions: HepG2 Attagene cis-factorial SREBP reporter, mRNA; actives raise or lower the signal
How it was run: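 mRNA induction of transfected cis-promoter reporters in HepG2 cells, 24 h post-dose. Detection: RT-PCR with 6-FAM-labelled products, HpaI digest, capillary electrophoresis. DMSO served as negative control and baseline.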

[8] = molecular target: Signal transducer and activator of transcription 3 (Homo sapiens) (UniProt P40763); assay: ATG_STAT3_CIS: Attagene CIS-FACTORIAL HepG2 Assay for human Signal Transducer and Activator of Transcription 3 (STAT3) (AID 2282963); conditions: HepG2, Attagene cis-factorial STAT3 reporter transcription; actives raise or lower the signal
How it was run: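 Transcript-level reporter assay. HepG2 transient MRTU transfection, 24 h exposure, fluorescence detection after RT-PCR and CE; DMSO baseline.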

[9] = ATG_TA_CIS: Attagene CIS-FACTORIAL HepG2 Assay for human TA Basal Promoter (AID 2282964); conditions: HepG2 Attagene CIS-factorial TA basal promoter reporter; actives raise or lower the signal
How it was run: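 Transient MRTU transfection of HepG2 preceded 24 h compound exposure. Reporter mRNA levels were then read by RT-PCR with capillary electrophoresis, and this background-control endpoint was fitted bidirectionally to DMSO.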

[10] = ATG_TCF_b_cat_CIS: Attagene CIS-FACTORIAL HepG2 Assay for human T-Cell-Factor with beta-catenin (TCF/b-cat) (AID 2282965); conditions: HepG2 TCF/beta-catenin cis-reporter transcription, actives raise or lower the signal
How it was run: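 Using capillary electrophoresis as the read-out, labelled reporter cDNA fragments from transiently transfected HepG2 were sized and quantified. Exposure lasted 24 hours; activity in either direction was referenced to DMSO.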

Measured: AC50

Paired box protein Pax-6 (Homo sapiens), sequence (P26367 whole entry, looked up): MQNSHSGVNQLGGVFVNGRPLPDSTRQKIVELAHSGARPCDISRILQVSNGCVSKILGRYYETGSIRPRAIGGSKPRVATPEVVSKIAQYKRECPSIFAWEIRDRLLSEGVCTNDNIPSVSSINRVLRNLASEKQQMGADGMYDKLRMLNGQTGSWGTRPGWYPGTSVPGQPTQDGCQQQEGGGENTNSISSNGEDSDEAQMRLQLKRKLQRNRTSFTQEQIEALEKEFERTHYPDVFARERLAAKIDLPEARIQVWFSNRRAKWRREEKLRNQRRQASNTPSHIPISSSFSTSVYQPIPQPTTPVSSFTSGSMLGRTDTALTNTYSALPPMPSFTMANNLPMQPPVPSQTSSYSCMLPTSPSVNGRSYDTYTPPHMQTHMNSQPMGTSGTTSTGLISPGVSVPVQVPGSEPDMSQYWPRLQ
Signal transducer and activator of transcription 3 (Homo sapiens), sequence (P40763 whole entry, looked up): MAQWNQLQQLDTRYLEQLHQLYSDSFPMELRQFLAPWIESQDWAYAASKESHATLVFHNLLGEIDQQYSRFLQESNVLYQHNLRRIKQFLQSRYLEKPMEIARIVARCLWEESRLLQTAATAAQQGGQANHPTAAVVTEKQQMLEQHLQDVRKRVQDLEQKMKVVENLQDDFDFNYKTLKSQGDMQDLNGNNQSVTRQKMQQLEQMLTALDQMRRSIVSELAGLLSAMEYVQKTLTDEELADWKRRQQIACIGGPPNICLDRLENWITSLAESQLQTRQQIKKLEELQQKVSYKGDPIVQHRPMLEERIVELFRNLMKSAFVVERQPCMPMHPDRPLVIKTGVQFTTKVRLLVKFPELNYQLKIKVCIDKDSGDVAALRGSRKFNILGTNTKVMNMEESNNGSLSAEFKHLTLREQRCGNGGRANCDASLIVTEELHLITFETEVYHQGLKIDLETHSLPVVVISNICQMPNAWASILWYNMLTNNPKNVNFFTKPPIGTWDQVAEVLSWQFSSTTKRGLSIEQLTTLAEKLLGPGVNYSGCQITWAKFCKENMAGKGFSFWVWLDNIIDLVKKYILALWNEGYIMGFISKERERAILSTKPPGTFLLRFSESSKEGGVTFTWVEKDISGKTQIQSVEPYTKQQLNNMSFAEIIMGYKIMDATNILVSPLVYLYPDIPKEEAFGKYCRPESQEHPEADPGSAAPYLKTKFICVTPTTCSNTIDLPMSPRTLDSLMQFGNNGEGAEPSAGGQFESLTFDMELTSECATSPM
Transcription factor Sp1 (Homo sapiens), sequence (P08047 whole entry, looked up): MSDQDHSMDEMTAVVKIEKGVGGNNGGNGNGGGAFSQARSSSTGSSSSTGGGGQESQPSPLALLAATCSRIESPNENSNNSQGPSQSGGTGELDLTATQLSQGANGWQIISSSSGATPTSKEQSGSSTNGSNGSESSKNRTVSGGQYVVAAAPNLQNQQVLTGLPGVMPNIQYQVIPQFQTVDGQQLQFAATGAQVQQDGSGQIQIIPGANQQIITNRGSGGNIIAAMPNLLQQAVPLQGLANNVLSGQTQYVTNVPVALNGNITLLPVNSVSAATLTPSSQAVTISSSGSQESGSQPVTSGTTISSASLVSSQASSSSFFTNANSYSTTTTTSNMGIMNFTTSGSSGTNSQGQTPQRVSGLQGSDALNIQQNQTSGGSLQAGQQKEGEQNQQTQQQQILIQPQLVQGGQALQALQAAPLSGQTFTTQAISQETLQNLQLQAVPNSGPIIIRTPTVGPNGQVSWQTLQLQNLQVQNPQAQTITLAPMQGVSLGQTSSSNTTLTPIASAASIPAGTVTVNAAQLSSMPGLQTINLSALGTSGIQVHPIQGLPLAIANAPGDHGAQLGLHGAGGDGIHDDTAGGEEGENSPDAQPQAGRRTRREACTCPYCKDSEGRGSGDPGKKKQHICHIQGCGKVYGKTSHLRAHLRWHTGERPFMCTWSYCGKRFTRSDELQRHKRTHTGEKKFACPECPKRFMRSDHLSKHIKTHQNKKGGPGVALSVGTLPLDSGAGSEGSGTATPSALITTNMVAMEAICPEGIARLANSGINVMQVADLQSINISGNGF

CCCC(O)C(O)CO (stereo unspecified)
inactive: all assays above

C#CC(C)(O)CC(C)C (stereo unspecified)
inactive: all assays above

CN1C(=O)c2ccccc2C1=O
inactive: all assays above

CCCCCC(=O)CC
active: [2] 33.4 µM
inactive: all other assays above

Nc1ccccc1[N+](=O)[O-]
inactive: all assays above

CCCCCCCCCC(=O)OC
inactive: all assays above

O=C(O)CNc1ccccc1
active: [2] 19.2 µM
inactive: all other assays above

c1ccc(CCc2ccccc2)cc1
active: [2] 26.1 µM | [6] 169 µM
inactive: all other assays above

CCOC(=O)CCc1ccccc1
inactive: all assays above

FC(F)(F)COCC(F)(F)F
inactive: all assays above

CCCCCCCCCCCCCCCC(=O)OC/C=C(C)/C=C/C=C(C)/C=C/C1=C(C)CCCC1(C)C
active: [2] 3.09 µM
inactive: all other assays above

O=C(CC(=O)c1ccccc1)c1ccccc1
active: [1] 100 µM | [2] 25.3 µM | [3] 3.67 µM | [4] 26.7 µM | [5] 100 µM | [6] 94.3 µM | [7] 67.7 µM
inactive: [8] | [9] | [10]

O=C1CCCC=CCCCCCCCCCC1
active: [2] 9.05 µM | [6] 48.8 µM | [10] 49.3 µM
inactive: all other assays above

O=c1c(O)c(-c2ccc(O)cc2)oc2cc(O)cc(O)c12
active: [2] 39.1 µM
inactive: all other assays above

O=[N+]([O-])c1cccc(Cl)c1
inactive: all assays above

CCCCOC(=O)CCCCCCCC(=O)OCCCC
active: [10] 128 µM
inactive: all other assays above

C=C1C[C@]23C[C@@]1(O)CC[C@H]2[C@@]12C=C[C@H](O)[C@@](C)(C(=O)O1)[C@H]2[C@@H]3C(=O)O
inactive: all assays above

NCc1ccco1
inactive: all assays above

CCCCC1(COC(=O)CCC(=O)O)C(=O)N(c2ccccc2)N(c2ccccc2)C1=O
active: [2] 19.5 µM
inactive: all other assays above

CCC(=O)O[C@@H]1C[C@H]2CC[C@]1(C)C2(C)C
inactive: all assays above

CCCCCCCCCCCC(=O)OC[C@@H](O)[C@H]1OC[C@H](O)[C@H]1O
inactive: all assays above

C=C(CC(=O)O)C(=O)O
inactive: all assays above

COC(=O)C=C(C)CCC=C(C)C
active: [2] 7.51 µM
inactive: all other assays above

C[Si]1(C)O[Si](C)(C)O[Si](C)(C)O1
active: [2] 32.5 µM
inactive: all other assays above

O=C(O)CCCCCCCCC(=O)O
inactive: all assays above

CC(C)(C)C1=CC(=O)C(C(C)(C)C)=CC1=O
active: [1] 61.5 µM | [2] 1.29 µM | [3] 13.4 µM | [7] 25.7 µM | [10] 50 µM
inactive: [4] | [5] | [6] | [8] | [9]

COc1cccc(OC)c1O
active: [2] 27 µM
inactive: all other assays above

CCN(CC)C(=O)N(CC)CC
active: [2] 52 µM
not listed: [8]
inactive: all other assays above

Cc1[nH]c(=O)c(C#N)cc1-c1ccncc1
not listed: [8]
inactive: all other assays above

CC(C)(N=C=O)c1cccc(C(C)(C)N=C=O)c1
active: [2] 13.1 µM
not listed: [8]
inactive: all other assays above

CC1CC(O)CC(C)(C)C1 (stereo unspecified)
not listed: [9]
inactive: all other assays above

C=CCCCCCCCCCC
not listed: [8]
inactive: all other assays above

CC(C)C[C@H](NC(=O)OCC1c2ccccc2-c2ccccc21)C(=O)O
active: [2] 28.2 µM | [3] 14.7 µM | [7] 69.1 µM
not listed: [9]
inactive: all other assays above

Nc1ccc2c(O)cc(S(=O)(=O)O)cc2c1
inactive: all assays above

CC(=O)C(C)O (stereo unspecified)
inactive: all assays above

Cc1ccc(N)c(S(=O)(=O)O)c1
not listed: [8]
inactive: all other assays above

C=CC(=O)OCCC#N
active: [1] 47.9 µM | [2] 62.5 µM | [5] 41.1 µM | [7] 76.4 µM
inactive: all other assays above

CCC(C)S (stereo unspecified)
not listed: [9]
inactive: all other assays above

C=CC(C)C#N (stereo unspecified)
not listed: [8]
inactive: all other assays above

CCOc1ccc(NC(=O)CC(C)O)cc1 (stereo unspecified)
not listed: [9]
inactive: all other assays above

CCOC(=O)CN
inactive: all assays above

C=C(C)C(=O)OCC(CC)(COC(=O)C(=C)C)COC(=O)C(=C)C
active: [2] 10.6 µM
not listed: [6]
inactive: all other assays above

CC1(C)C(=O)N(Cl)C(=O)N1Br
active: [2] 62.7 µM
not listed: [9]
inactive: all other assays above

COc1cc(CCC(C)=O)ccc1O
not listed: [8]
inactive: all other assays above

CN(C)CCOc1ccc(/C(=C(/CCCl)c2ccccc2)c2ccccc2)cc1
active: [2] 1.18 µM
inactive: all other assays above

O=C1OC(=O)c2c(Br)c(Br)c(Br)c(Br)c21
not listed: [9]
inactive: all other assays above

CCCC[O][Al]([O]CCCC)[O]CCCC
inactive: all assays above

COc1ccc(OC)c(N=Nc2c(O)ccc3ccccc23)c1
active: [2] 3.46 µM
not listed: [8] | [9]
inactive: all other assays above

CCCCCC(C)=O
not listed: [9]
inactive: all other assays above

CC=Cc1ccc(OC)c(OC)c1
active: [2] 19.5 µM
not listed: [9]
inactive: all other assays above

CCc1cc(C(C)(C)C)c(O)c(C(C)(C)C)c1
active: [2] 8.94 µM | [6] 33.4 µM | [7] 59.9 µM
not listed: [8]
inactive: all other assays above
